# Only some compounds are listed: those with a hit (about 3.5% of all), similar ones and a draw of the others.
# BoNT-A LC inh2: blocks Botulinum neurotoxin A light chain protease; actives 0.17% (n = 360,000); multiplex microsphere protease substrate cleavage, flow cytometry; inhibition, % at 10 µM; also: plate controls were buffer without enzyme for full effect and enzyme alone for no effect
# BoNT-F LC inh: inhibitors of Botulinum neurotoxin F light chain protease; inhibition, % at 10 µM; actives 0.22% (n = 360,000); Multiplex microsphere protease cleavage assay, flow cytometry; in the data active = inhibition above about 35%, passing the limit was not always enough; inconclusive = no clear call, values can overlap the other calls; also: plate controls were buffer without enzyme for full effect and enzyme alone for no effect
# Anthrax LF prot: inhibitors of Bacillus anthracis lethal factor protease | inhibition, % at 10 µM | multiplex microsphere protease cleavage assay, LF | P15917 | actives 0.12% (n = 360,000); also: plate controls were buffer without enzyme for full effect and enzyme alone for no effect
# Bead autofluor: flagged as autofluorescent in microsphere protease counterscreen; compound autofluorescence counterscreen, microsphere flow cytometry; stronger effect = higher value; fluorescence intensity (no concentration beside the values); actives 3.1% (n = 360,000); AID 624483; in the data active = fluorescence intensity above about 16000; inconclusive = no clear call, values can overlap the other calls
# * = called active by the depositor; ? = inconclusive. Rule as the data show it, unless noted: active = inhibition above about 30%; inconclusive = no clear call, values can overlap the other calls; inactive = below that.
SMILES,BoNT-A LC inh2,BoNT-F LC inh,Anthrax LF prot,Bead autofluor
Cc1ccc(NCCC(=O)c2ccc(Cl)cc2)cc1C,-1,-6,-1,24235*
O=C(Nc1ccc2c(c1)OCCO2)c1cccc(S(=O)(=O)N2CCCCC2)c1,?,-3,-4,21092*
CCc1cccc(NC(=O)C2CCCN2S(=O)(=O)c2cccc3cccnc23)c1 (stereo not drawn),2,0,0,4092
CS(=O)(=O)c1cnc2c(-c3ccc(F)cc3)cnn2c1N,?,-3,0,20368*
O=C(COc1ccc(S(=O)(=O)NC2CCCCC2)cc1Cl)N1CCN(c2ccccc2)CC1,?,5,-3,22544*
CN(C)c1ccc(C(C(=O)NC2CCCC2)N(C(=O)c2csnn2)C2CC2)cc1 (stereo not drawn),-4,-27,-4,3963
CCOC(=O)c1c(C)[nH]c(C)c1C(=O)COC(=O)CCOc1ccccc1OC,0,-21,0,3239
CCCOc1ccc(NC(=O)C2CC(=O)N3CCCN=C3S2)cc1 (stereo not drawn),2,0,0,23005*
COc1ccc(C(=O)Nc2cc(OC)c(Cl)cc2OC)cc1,0,-10,-9,4944
Cc1ccc(-n2nc(C(=O)O)cc2-c2ccc(Cl)cc2)cc1,-1,-1,-3,4430
Cc1ccc(S(=O)(=O)N2CCC(C(=O)N3CCC[C@H]3C(=O)NC3CCS(=O)(=O)C3)CC2)cc1 (stereo partly drawn),?,-1,-4,23712*
CC1=C(C(=O)Nc2cc(C)ccc2C)C(c2cccs2)NC(=S)N1 (stereo not drawn),-5,-6,0,21275*
CCOc1ccccc1NC(=O)COc1cccc(-n2cnnn2)c1,-2,-4,-2,23672*
O=C(N/N=C/c1ccccc1)c1sccc1OCc1ccc(F)cc1,0,-9,3,2645
CC(CNC(=O)CCS(=O)(=O)c1cc2c(cc1Cl)NC(=O)CO2)c1ccccc1 (stereo not drawn),0,-3,-10,5921
Cn1c(N)c(C(=O)Nc2ccc3ccccc3c2)sc1=S,?,2,-1,21788*
NCC12CC3CC(C1)CC(CN)(C3)C2,0,-7,-3,23074*
COc1ccc(NC(=O)c2csc3c2CCCC3)cc1,-1,-3,-2,23873*
CCS(=O)(=O)N1CCC(C(=O)Nc2cc(C)ccc2O)CC1,1,-12,10,3779
Cc1ccc(C(CC(=O)N2CCCC2)c2ccccc2)c(O)c1 (stereo not drawn),-5,-8,-13,4003
COc1ccccc1NC(=O)Cc1csc(NC(=S)Nc2ccc(C)cc2)n1,-1,-2,-2,16561*
CCCCc1ccc(NC(=O)CSc2nnc(C)c(=O)n2N)cc1,1,-6,3,5240
Cc1ccn(CCSCC(=O)O)n1,?,2,-3,22249*
Cc1ccc(-c2cn3cccnc3n2)cc1NC(=O)c1c(-c2ccccc2Cl)noc1C,0,-1,-4,10225
COc1cc(NC(=O)C2CC(c3cccc(Br)c3)=NO2)cc(OC)c1OC (stereo not drawn),5,0,16,3964
SMILES,BoNT-A LC inh2,BoNT-F LC inh,Anthrax LF prot,Bead autofluor
COC(=O)C1(C)CCCC2(C)C3CCC(C(C)C)C(CO)C3C(CO)CC12 (stereo not drawn),-1,3,4,2943
CN(C)CCOCCSc1ccc(Cl)cc1,-2,-5,-7,23961*
CCOC(=O)C1=C(C)OC(N)=C(C#N)C1c1ccsc1 (stereo not drawn),18,16,-9,17866*
CCOC(=O)N1CCN(Cc2nc3c(c(=O)n(C)c(=O)n3C)n2CCCc2ccccc2)CC1,2,3,-3,20078*
CCOc1cc([C@@H]2C[C@H]3CN(c4ccccc4)C(=O)[C@]34CCCN24)ccc1OC,-5,25,2,22393*
Cc1nn(CC(=O)c2ccc3c(c2)OCCO3)c(=O)c(C#N)c1C,0,0,-8,3931
COCCNC(=O)c1ccc(Cn2c(=S)[nH]c3cc4c(cc3c2=O)OCO4)cc1,1,-1,1,22929*
CCOC(=O)C1CCCNC1=O (stereo not drawn),-1,0,0,4683
COc1ccc(-c2noc(CCCC(=O)Nc3ccc(C(N)=O)cc3)n2)cc1,-5,-5,0,22075*
CN(C)N1C(=O)CC(NNC(=O)c2ccncc2)C1=O (stereo not drawn),0,-1,0,2371
CC(C)(C)S(=O)(=O)c1cnc(N2CCCCC2)nc1N,0,-3,4,5940
O=C(c1cc(-c2ccccc2O)on1)N1CCc2ccccc2C1,0,-4,0,6115
Cc1cc(CC(C)C)n(-c2nc3ccccc3c(=O)n2OCc2ccccc2)n1,?,-6,-3,23326*
COc1ccc(CNc2nc3c(c(=O)n(Cc4ccc(Cl)cc4)c(=O)n3C)n2C)cc1,0,4,-3,16319*

# Screens deposited in PubChem BioAssay by NMMLSC.
